# High-throughput results (PubChem BioAssay)
# Giardia killer – Small Molecules that selectively kill Giardia lamblia: qHTS | Giardia lamblia trophozoite viability | activity change, % at 7.66 µM, hits read low | 340,000 tested, 0.15% active | AID 540267, 2011; in the data active = activity change below about -80%; inconclusive = between about -30% and that limit;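 also: parasites exposed to compound for two days anaerobically before the ATP read; % is scaled to controls: 0 for no effect and ±100 for the full control effect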
#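 Trophozoites 100 cells/well + cpd; 48 hrs, 37 deg C, anaerobic. ATPLite 1-Step added, 15-30 min RT, luminescence read (ATP-based viability).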
# ELG1 repair inh – qHTS screen for small molecules that inhibit ELG1-dependent DNA repair in human embryonic kidney (HEK293T) cells expressing luciferase-tagged ELG1; Potency, µM (titrated, usually from 46.1 µM), for inactives: top-dose activity change, negative = inhibition, hits mostly inhibitors; AID 504467, 2011; 330,000 tested, 2.3% active; HEK293T ELG1-luciferase reporter, luminescence, 16 h; DNA damage induced by 5-fluorouridine; also: potency is read from the fitted curve at half-maximal effect; % is scaled to controls: 0 for no effect and ±100 for the full control effect; nearly all actives have a fitted effect of over 55% in size
#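 Quantitative HTS, concentration-response format. 2,000 cells/well co-treated with 5-fluorouridine and compound, 16 hr in 5% CO2 at 37 °C; ONE-Glo luminescence read after 30 min.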
# BRCA1 expr up – qHTS Assay to Identify Small Molecule Activators of BRCA1 Expression; 380,000 tested, 1.1% active; Potency, µM (series often up to 46.1 µM), for the others: top-dose activation, most hits filed as activators; MCF7-BRCA1-FFLuc reporter, luminescence, 48 h; response scale: scaled: vehicle 0%, 10 µM genistein 100%; also: potency is read from the fitted curve at half-maximal effect; nearly all actives have a fitted effect of over 80% in size
#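 MCF7-BRCA1-FFLuc cells, 2000/well in phenol-red-free MEM, attached 2 h then treated 48 h at 37 C. Luciferase luminescence read 15 min after reagent; normalized to genistein maximum activation (10microM) and DMSO, concentration-response fitted.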
# Gal4-VP16 FLuc – VP16 counterscreen qHTS for inhibitors of ROR gamma transcriptional activity | Drosophila S2 Gal4-VP16 UAS-luciferase, luminescence, 20 h | Potency, µM (highest dose often 53.6 µM), without a hit: at the highest dose activity, negative = inhibition, most hits filed as inhibitors | 310,000 tested, 3.5% active | AID 2546, 2010;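 also: Gal4-VP16 expression switched on by copper sulfate through the metallothionein promoter; potency is read from the fitted curve at half-maximal effect; % is scaled to controls: 0 for no effect and ±100 for the full control effect; nearly all actives have a fitted effect of over 50% in size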
# RORgamma inh – qHTS for inhibitors of ROR gamma transcriptional activity; Potency, µM (top dose mostly 53.6 µM), for the others: top-dose activity change, negative = inhibition, most hits filed as inhibitors; Nuclear receptor ROR-gamma (Mus musculus), P51450; Drosophila S2 Gal4-RORgamma UAS-luciferase reporter, 20 h; 310,000 tested, 5.4% active; AID 2551, 2010; also: potency is read from the fitted curve at half-maximal effect; % is scaled to controls: 0 for no effect and ±100 for the full control effect; nearly all actives have a fitted effect of over 60% in size
# Target sequence (P51450 whole entry, looked up, the tested form may be a part): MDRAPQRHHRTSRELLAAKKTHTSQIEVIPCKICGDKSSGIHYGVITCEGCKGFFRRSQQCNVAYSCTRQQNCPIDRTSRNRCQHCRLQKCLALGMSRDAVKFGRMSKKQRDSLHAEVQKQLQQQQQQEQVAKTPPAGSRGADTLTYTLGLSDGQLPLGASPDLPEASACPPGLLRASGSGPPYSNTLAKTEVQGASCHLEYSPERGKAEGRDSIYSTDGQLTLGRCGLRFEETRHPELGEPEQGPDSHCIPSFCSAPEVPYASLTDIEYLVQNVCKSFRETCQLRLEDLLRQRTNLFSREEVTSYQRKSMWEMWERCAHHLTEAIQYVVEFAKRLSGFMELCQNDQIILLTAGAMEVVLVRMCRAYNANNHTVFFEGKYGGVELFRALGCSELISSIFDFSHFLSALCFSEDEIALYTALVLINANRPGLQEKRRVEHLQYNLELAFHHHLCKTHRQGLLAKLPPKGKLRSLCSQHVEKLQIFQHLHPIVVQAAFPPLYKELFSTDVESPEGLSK
#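 ROR gamma transcriptional activity was tracked as Gal4-UAS luciferase output in stably transfected Drosophila Schneider cells, with compound added 1 hr before 700 uM copper sulfate induction and a 20 hr ambient-temperature incubation.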
# p53 reactivator – qHTS assay for re-activators of p53 using a Luc reporter | 320,000 tested, 0.063% active | Potency, µM (doses to about 92.2 µM), without a hit: at the top dose activity change, positive = activation, hits mostly activators | H1299 p53-A138V BP100-luciferase reporter, luminescence, 24 h; also: potency is read from the fitted curve at half-maximal effect; % of control where 0% means no effect; nearly all actives have a fitted effect of over 45% in size
#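 p53-null H1299 cells stably carrying temperature-sensitive p53-A138V and a BP100-luciferase reporter were pinned with compounds (4-point, 1:5 series) and held 24 hrs at 37 deg C. Luminescence was read 10 min after detection reagent.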
# The depositor's hits bear a star; ? = inconclusive; · = not tested or not shown; [ ] = another dose, or the depositor's remark. Hits are enriched below; roughly 7.6% of the tested compounds scored in any of these assays. Unless noted, calls follow the shape of the dose curve; as a rule, active = well fitted curve in the direction sought with a large enough effect; inconclusive = small, poorly fitted or top-dose-only effect, or another doubt; inactive = no such curve, though single readings can be large; an effect the other way counts as inactive or inconclusive.
SMILES,Giardia killer,ELG1 repair inh,BRCA1 expr up,Gal4-VP16 FLuc,RORgamma inh,p53 reactivator
S=C(NCc1cccc(Cl)c1)NCc1ccco1,-11,-3%,9%,?,-107%,-11%
COCCCn1[nH]c2c3c(ccc2c1=O)C(=O)c1ccccc1C3=O,-93*,26µM*,-43%,?,16µM*,?
CCOC(=O)c1sc(NC(=O)CSc2nc3cccnc3n2C)nc1C,7,?,-13%,1%,0%,-4%
Cc1cc(C)n(-c2ccc(C(=O)C(C#N)c3nc4ccccc4n3C)cc2)n1 (configuration not stated),0,0%,14%,8.9µM*,3.2µM*,4%
C/C(=N/NC(=O)c1ccccn1)c1c[nH]c2ccccc12,-12,?,7.1µM*,-6%,-6%,9%
COc1ccccc1NC(=S)N(CCCN(C)C)Cc1cc2cc3c(cc2[nH]c1=O)OCO3,31,8%,4%,-7%,9%,-4%
C=CCNC(=S)N1CCc2c([nH]c3ccccc23)C1C (configuration not stated),11,-13%,-12%,-14%,-30%,8%
CCN(CC)S(=O)(=O)c1ccc(N2CCCC2)c(NC(=O)c2ccccc2OC)c1,4,?,-24%,2%,41%,1%
CCOc1ccc(-c2ccc(SCC(=O)NCC3CCCO3)nn2)cc1 (configuration not stated),-26,?,4µM*,-30%,?,15%
Cn1nnc(NC(=S)NC(=O)c2ccc(-c3ccc(Br)cc3)o2)n1,-15,8%,23%,5µM*,0.71µM*,5%
O=C(NNC(=O)c1cccc([N+](=O)[O-])c1)c1ccncc1,-8,-5%,8%,7%,1%,5%
CC(C)Cn1c2c(c(=O)[nH]c1=O)C(C(F)(F)F)(C(F)(F)F)N=C(CCC1CCCCC1)N2,9,4%,-50%,11µM*,?,-8%
CNC(=O)Nc1cccc(NC(=O)NC)n1,0,?,-10%,-11%,-18%,0%
CCOc1ccc2nc(NC(=O)c3ccc(C)o3)sc2c1,-16,·,?,·,·,·
O=[N+]([O-])c1cccc(/C=N/Nc2nc(NCc3ccccc3)nc(N3CCOCC3)n2)c1O,-20,21µM*,-83%,-16%,1%,-3%
CCOC(=O)N1CCN(C(=O)c2cn(C)c(=O)c3c2c2ccccc2n3C)CC1,15,?,-81%,0%,-16%,-5%
O=C(c1ccc(CSc2ccc(Cl)cc2)cc1)N1CCCC1,-9,0%,10µM*,1%,?,2%
O=C(NCc1ccccc1)c1cc(-c2ccco2)on1,1,?,11µM*,24%,?,?
O=S(=O)(/N=C(/Sc1ccc(Cl)cc1)c1ccccc1)c1ccccc1,-2,·,77%,·,·,·
O=C(NC(=S)NCc1ccc(Cl)cc1)c1ccco1,-19,?,4%,·,·,-4%
COc1ccc(NC(=O)CCOc2ccccc2F)cc1S(=O)(=O)N1CCCCC1,-9,23µM*,-23%,·,·,-4%
Cc1nc2scc(-c3ccccc3)c2c(=O)n1/N=C/c1ccco1,5,15µM*,10%,12%,0%,-8%
Cc1ccc(NC(=S)NC2CCSc3ccccc32)cc1C (configuration not stated),-3,-20%,-30%,4µM*,3.5µM*,-26%
Cc1nc2nc(CSc3ccc(Cl)cc3)cc(=O)n2[nH]1,-19,15%,-6%,0%,-22%,8%
COc1ccc(C2C(C#N)=C(N)Oc3n[nH]c(C)c32)cc1Cn1cc([N+](=O)[O-])cn1 (configuration not stated),-3,-10%,1%,-3%,23%,0%
O=C(NC(=S)N1CCc2ccccc21)C1CCC1,13,15%,1%,?,2.8µM*,3%
